From PubChem BioAssay AID556 (SRMLSC, 2006)
Among all 65,000 compounds or so, about 320 (0.49%) were called active.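 The calls were made as follows: active = the 320 compounds with the highest percent inhibition in the single-dose primary screen, excluding strongly autofluorescent ones (cut at about 32% in these data); inactive = the rest, inconclusive results apart.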 Many of the other results were omitted from the sample, so actives are more common in it than they were.

System: diphosphomevalonate decarboxylase (Streptococcus pneumoniae D39)
Experiment: diphosphomevalonate decarboxylase activity blockers – biochemical, PK/LDH-coupled NADH fluorescence, primary screen (AID 556);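 as to inhibition: kinetic rate of NADH fluorescence loss reporting ADP formed by the decarboxylase; 0% = full reaction rate with carrier and 100% = no-substrate background rate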
Settings: purified DPM-DC, at 10 µM
[1] = stronger effect = higher value unless noted
[2] = measured here: pilot screen trials, stronger effect = higher value

Question: With `CCOC(=O)N1CCC(O)(c2cc(C)c(C)cc2C)CC1` as the compound, how does the inhibition [1] read?
Answer: 0.5% [measured here: pilot screen trials, stronger effect = higher value]

Question: What about the outcome [1] of the same compound?
Answer: inactive

Question: Which inhibition [1] does the source give for `O=C(C1=C(O)C(=O)N(c2ncccn2)C1c1cccs1)c1ccco1` (stereo not drawn) here?
Answer: 1% (inactive)

Question: For `Cc1[nH]c2ccc(S(N)(=O)=O)cc2c1C`, which inhibition [1] is on record?
Answer: inactive

Question: How did the inhibition [1] turn out when `CCN(CC)c1ccc(C(=O)OCC(=O)c2ccco2)cc1` was run?
Answer: inactive

Question: How did the inhibition [1] turn out when `Cc1ccc(S(=O)(=O)N2CC(=O)Nc3ccccc32)cc1C` was run?
Answer: inactive

Question: For `Cc1nc(NC(=O)C23CCC(C)(C(=O)O2)C3(C)C)sc1C` (stereo not drawn), which inhibition (stronger effect = higher value) is on record?
Answer: 6% (inactive)

Question: And the inhibition [2]?
Answer: 2%

Question: Which inhibition [1] does the source give for `Cc1noc(C)c1C(=O)OCC(=O)/C=C1\N(C)c2ccccc2C1(C)C` here?
Answer: inactive

Question: Which inhibition [1] does the source give for `CCOC(=O)CN1CC23C=CC(O2)C(C(=O)Nc2ccc(F)cc2)C3C1=O` (stereo not drawn) here?
Answer: inactive

Question: `CCOCCOC(=O)C1=C(C)N(C)C(=O)NC1c1ccccc1F` (stereo not drawn) was tested. Which inhibition [1] did it give?
Answer: inactive

Question: With `Cc1c(C(=O)NCC2CCCO2)sc2nc(-c3ccccc3)cn12` (stereo not drawn) as the compound, how does the inhibition [1] read?
Answer: 35% (active)

Question: How did the inhibition [1] turn out when `Cc1c(C(=O)N2CC(C)OC(C)C2)sc2nc(-c3ccccc3)cn12` (stereo not drawn) was run?
Answer: inactive

Question: Which inhibition [1] does the source give for `Cc1c(C(=O)NCCN2CCOCC2)sc2nc(-c3ccc(F)cc3)cn12` here?
Answer: 9% (inactive)

Question: With `C=CCn1c(C2CC(=O)N(c3ccc(C)cc3)C2)nc2ccccc21` (stereo not drawn) as the compound, how does the inhibition [1] read?
Answer: inactive

Question: Which inhibition [1] does the source give for `O=C(CSc1nc2cc3c(cc2c(=O)n1CCC1=CCCCC1)OCO3)NCc1ccco1` here?
Answer: inactive

Question: With `CCNS(=O)(=O)c1ccc(NC(=O)Nc2cccc(C(F)(F)F)c2)cc1` as the compound, how does the inhibition [1] read?
Answer: inactive

Question: Which inhibition [1] does the source give for `CCCCOc1ccc(C(C)(O)CCN2CCOCC2)cc1` (stereo not drawn) here?
Answer: inactive

Question: How did the inhibition [1] turn out when `CC1(C)Oc2ccc(C(=O)N3CCOCC3)cc2N(CC(=O)Nc2ccccc2)C1=O` was run?
Answer: inactive

Question: With `CCCCNc1nc2ccccc2nc1NS(=O)(=O)c1cccs1` as the compound, how does the inhibition [1] read?
Answer: 2% (inactive)

Question: How did the inhibition [1] turn out when `Cc1ccc(CN2C(=O)CCC2C(=O)NCCCN2CCCCC2C)cc1` (stereo not drawn) was run?
Answer: inactive

Question: How did the inhibition [1] turn out when `Cn1c(SCc2nc3ccccc3s2)nnc1-c1ccc2c(c1)OCO2` was run?
Answer: inactive

Question: With `Cc1cccc(N2CCN(C(=O)C3CCN(S(=O)(=O)c4cnc[nH]4)CC3)CC2)c1C` as the compound, how does the inhibition [1] read?
Answer: inactive

Question: `CCCCCCOC(=O)NCC(O)c1ccccc1` (stereo not drawn) was tested. Which inhibition [1] did it give?
Answer: inactive

Question: For `Cc1nc(NCCN)c(C#N)c2c1COC(C)(C)C2`, which inhibition [1] is on record?
Answer: 32% (active)

Question: For `Cc1nc(NCc2ccccc2)c(C(N)=O)c2c1COC(C)(C)C2`, which inhibition [1] is on record?
Answer: 24% (inactive)

Question: `Cn1c(=O)c(=O)n(C)c2cc(S(=O)(=O)NCCc3ccccc3)ccc21` was tested. Which inhibition [1] did it give?
Answer: inactive

Question: With `Cc1ccc(S(=O)(=O)NCCN2CCOCC2)cc1C` as the compound, how does the inhibition (stronger effect = higher value) read?
Answer: 80% (active)

Question: What about the inhibition [2] of the same compound?
Answer: 0%

Question: For `Cc1cc(C)c(S(=O)(=O)NCCCN2CCOCC2)cc1Br`, which inhibition [1] is on record?
Answer: inactive

Question: `COCCNC(=O)CN1C(=O)CSc2ncccc21` was tested. Which inhibition [1] did it give?
Answer: 0% [measured here: pilot screen trials, stronger effect = higher value]

Question: What about the outcome [1] of the same compound?
Answer: inactive

Question: Which inhibition [1] does the source give for `c1ccc(CCc2nc(-c3ccncc3)no2)cc1` here?
Answer: inactive

Question: How did the inhibition [1] turn out when `Cc1ccccc1CN1CCN(CC(=O)NCc2ccccn2)C1=O` was run?
Answer: inactive

Question: Which inhibition [1] does the source give for `COc1ccc2c(c1)C(C)=CC(C)(C)N2C(=O)CNCc1ccc2c(c1)OCO2` here?
Answer: 7% (inactive)

Question: Which inhibition [1] does the source give for `CC(C)c1nc2oc3c(N4CCN(C)CC4)ncnc3c2c2c1CCC2` here?
Answer: inactive

Question: Which inhibition [1] does the source give for `Cc1cccc(C)c1NC(=O)CCCSc1nnc(-c2ccco2)n1-c1ccccc1` here?
Answer: inactive

Question: Which inhibition [1] does the source give for `NC(=O)c1ccsc1NC(=O)c1ccco1` here?
Answer: 9% (inactive)

Question: How did the inhibition [1] turn out when `Cc1cc(C)c(C#N)c(SCS(=O)c2ccc(C(C)(C)C)cc2)n1` (stereo not drawn) was run?
Answer: inactive

Question: For `O=C(CCS(=O)(=O)c1cccc2nonc12)NCCc1ccccc1Cl`, which inhibition [1] is on record?
Answer: inactive

Question: `COCCCN1C(=O)c2ccc(C(=O)Nc3ccc(OC)cc3OC)cc2C1=O` was tested. Which inhibition [1] did it give?
Answer: inactive

Question: `CCCN1C(=O)C(NC(C)=O)c2cc(OC)ccc21` (stereo not drawn) was tested. Which inhibition [1] did it give?
Answer: 40% (active)

Question: Which results are given for `CCC1=C(C(=O)OC)C(c2cc(OC)ccc2OC)C(C#N)=C(N)O1` (stereo not drawn)?
Answer: inhibition [1]: 0% [measured here: pilot screen trials, stronger effect = higher value]; outcome [1]: inactive

Question: Which inhibition [1] does the source give for `CCC(=O)c1ccc(OCC(O)CN2C(=O)NC(C)(C)C2=O)cc1` (stereo not drawn) here?
Answer: inactive

Question: Which results are given for `CC1(C)CC(=O)C=C(NCc2ccncc2)C1`?
Answer: inhibition [1]: 2.5% [measured here: pilot screen trials, stronger effect = higher value]; outcome [1]: inactive

Question: With `CCCC(=O)N=c1sc2cccc(F)c2n1C` as the compound, how does the inhibition [1] read?
Answer: inactive

Question: Which inhibition [1] does the source give for `Cn1c(=NC(=O)c2ccco2)sc2cccc(F)c21` here?
Answer: 37% (active)

Question: Which inhibition [1] does the source give for `Cn1c(=NC(=O)C2CC2)sc2cc(F)cc(F)c21` here?
Answer: inactive

Question: Which inhibition [1] does the source give for `c1ccc(-n2ncc3c2ncn2c(C4CCCCC4)nnc32)cc1` here?
Answer: inactive

Question: For `CC(=O)Nn1cc2c(=O)n(C)c(=O)n(C)c2c1`, which inhibition [1] is on record?
Answer: inactive

Question: For `COc1cc(C(=O)N(Cc2ccc(N(C)C)cc2)C2CCS(=O)(=O)C2)cc(OC)c1OC` (stereo not drawn), which inhibition [1] is on record?
Answer: inactive

Question: How did the inhibition [1] turn out when `COc1ccc(OCC(=O)N2CCOCC2)cc1` was run?
Answer: inactive

Question: For `CCCCOC(=O)Nc1nccs1`, which inhibition (stronger effect = higher value) is on record?
Answer: 1% (inactive)

Question: What about the inhibition [2] of the same compound?
Answer: 4.5%

Question: Which inhibition [1] does the source give for `CN(C)CCNC(CC(=O)Nc1ccc(Cl)c(Cl)c1)C(=O)O` (stereo not drawn) here?
Answer: inactive

Question: How did the inhibition [1] turn out when `COc1cc(Cl)cc(C2NC(=O)NC(C)=C2C(=O)NCc2ccccc2)c1O` (stereo not drawn) was run?
Answer: 12% (inactive)

Question: Which inhibition [1] does the source give for `CCOc1ccc(C2C(C(=O)NC)=C(C)Nc3nc4ccccc4n32)cc1OC` (stereo not drawn) here?
Answer: inactive

Question: Which inhibition [1] does the source give for `Cc1onc(-c2ccccc2)c1C(=O)Nc1ccccc1C#N` here?
Answer: 5% (inactive)

Question: With `CC(=O)N1CCc2cc(S(=O)(=O)Nc3ccccc3N3CCN(C)CC3)ccc21` as the compound, how does the inhibition [1] read?
Answer: 1% (inactive)

Question: With `CC(c1cccnc1)N(CCN(C)C)C(=O)Nc1ccc(Cl)c(Cl)c1` (stereo not drawn) as the compound, how does the inhibition [1] read?
Answer: inactive

Question: How did the inhibition [1] turn out when `COc1ccc(C(CNC(=O)c2cccnc2SC)N2CCOCC2)cc1` (stereo not drawn) was run?
Answer: inactive

Question: With `COc1cc(C2C(C(=O)Nc3ccccc3OC)=C(C)Nc3ncnn32)ccc1O` (stereo not drawn) as the compound, how does the inhibition [1] read?
Answer: inactive

Question: For `Cc1cc(NC(=O)CSc2nnc(-c3ccc(Cl)s3)o2)no1`, which inhibition [1] is on record?
Answer: inactive

Question: For `COc1ccc(OCCCC(=O)Nc2nnc(C3CCCO3)s2)cc1` (stereo not drawn), which inhibition [1] is on record?
Answer: inactive

Question: `O=C(Nc1ccccc1N1CCN(C(=O)c2ccccc2)CC1)c1ccc2c(c1)OCO2` was tested. Which inhibition [1] did it give?
Answer: inactive

Question: Which inhibition [1] does the source give for `Cc1ccc(C)c(S(=O)(=O)N2CC(=O)Nc3ccccc32)c1` here?
Answer: inactive

Question: With `COc1ccc(S(=O)(=O)N2CCOCC2)cc1C(=O)Nc1nc2ccccc2s1` as the compound, how does the inhibition [1] read?
Answer: 6% (inactive)

Question: Which inhibition [1] does the source give for `N#Cc1cccc(NC(=O)CCC2CCCC2)c1` here?
Answer: inactive

Question: `CCCCn1nc(C(=O)N2CCc3ccccc32)c2ccccc2c1=O` was tested. Which inhibition (stronger effect = higher value) did it give?
Answer: 4% (inactive)

Question: And the inhibition [2]?
Answer: 2%

Question: `Cc1cc(C)nc(SCc2nnc(SCC(=O)OC3CCCCC3)o2)n1` was tested. Which inhibition [1] did it give?
Answer: inactive
